Laboratory results reported in the supplement of paper PMC10849652.
Targets with a hit are over-represented here; the source holds about 8,800 in all. About 0.5% of all pairs of compound and target were hits.

Tests used:
Test in all cases: log2 fold change, soluble protein after heating vs DMSO (PISA); higher = thermal stabilisation; K562 lysate, 10 uM; active = over 0.2 and 3.5 SD of the protein, either way, in both replicates (recomputed)
erlotinib = compound: C#Cc1cccc(Nc2ncnc3cc(OCCOC)c(OCCOC)cc23)c1 [erlotinib]
How it was run: (§1)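 Dounce homogenisation of K562 pellets in PBS pH 7.4 with 1 mM MgCl2 produced a crude extract, used at 1 mg/mL protein. Exposure to 10 μM compound lasted 30 min, and aliquots were then heated for 3 min across 48°C-58°C, pooled and brought to 0.5% NP-40 at 4°C. The supernatant after 21,000xg for 90 min was quantified by TMTpro 16plex LC-MS/MS with channel sums equalised. Duplicate values are given as log-two fold change in thermal stability relative to solvent controls.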

[1] = compound: C/C(=N\NC(=O)C1=CC(=CC=C1)S(=O)(=O)N2CCOCC2)/C3=C(C=CC(=C3)Cl)O
How it was run: as §1

[2] = compound: C1=CC(=CC=C1C2=NC3=C(N2)C=C(C=C3)C(=O)N)OC4=CC=C(C=C4)Cl
How it was run: as §1

[3] = compound: C1=CC2=C(C=CC(=C2)/C=C\3/C(=O)NC(=NCC4=CC=CS4)S3)N=C1
How it was run: as §1

[4] = compound: C1=CC2=NC=CN=C2C=C1/C=C/3\C(=O)NC(=O)S3
How it was run: as §1

[5] = compound: C1=CC=C(C=C1)C2=NC(=C(N2)C3=CC=NC=C3)C4=CC(=C(C=C4)Cl)O
How it was run: as §1

[6] = compound: C1=CC=C2C(=C1)C3=NNC4=CC=CC(=C43)C2=O
How it was run: as §1

[7] = compound: C1CCN(C1)C(=O)NC2=CC=CC(=C2)NC3=NC=C(C(=N3)NCCC4=CN=CN4)Br
How it was run: as §1

[8] = compound: C1CN(CCC1(CC2=CC=C(C=C2)Cl)N)C3=NC=NC4=C3C=CN4
How it was run: as §1

IRAK-1-4 Inhibitor I = compound: C1COCCN1CCN2C3=CC=CC=C3N=C2NC(=O)C4=CC(=CC=C4)[N+](=O)[O-] [IRAK-1-4 Inhibitor I]
How it was run: as §1

Measured: log2 fold change

ABHD12 isoform 2 (UniProt Q8N2K0)
inactive: erlotinib -0.027 | [1] -0.031 | [2] -0.062 | [3] 0.074 | [4] 0.037 | [5] -0.064 | [6] 0 | [7] -0.03 | [8] 0.048 | IRAK-1-4 Inhibitor I 0.014

APEX1 (UniProt P27695)
inactive: erlotinib 0.026 | [1] 0.011 | [2] -0.011 | [3] 0.016 | [4] 0 | [5] 0.004 | [6] -0.072 | [7] 0 | [8] 0.003 | IRAK-1-4 Inhibitor I -0.007

AGTPBP1 (UniProt Q9UPW5)
inactive: erlotinib -0.033 | [1] -0.084 | [2] 0.027 | [3] -0.029 | [4] 0.042 | [5] -0.053 | [6] -0.039 | [7] -0.017 | [8] 0.005 | IRAK-1-4 Inhibitor I 0.022

ACYP1 (UniProt P07311)
inactive: erlotinib -0.032 | [1] 0.028 | [2] -0.007 | [3] -0.02 | [4] -0.008 | [5] -0.017 | [6] -0.01 | [7] 0.024 | [8] -0.004 | IRAK-1-4 Inhibitor I 0.013

AGGF1 (UniProt Q8N302)
inactive: erlotinib -0.015 | [1] -0.056 | [2] 0.054 | [3] -0.19 | [4] -0.077 | [5] 0.018 | [6] 0.057 | [7] -0.038 | [8] -0.022 | IRAK-1-4 Inhibitor I 0.023

ARFGAP1 (UniProt Q8N6T3)
inactive: erlotinib -0.028 | [1] -0.209 | [2] -0.025 | [3] 0.005 | [4] 0.029 | [5] -0.039 | [6] -0.025 | [7] -0.018 | [8] 0.002 | IRAK-1-4 Inhibitor I 0.038

AMPD3 isoform 4 (UniProt Q01432)
inactive: erlotinib 0 | [1] 0.048 | [2] 0.031 | [3] 0.007 | [4] -0.072 | [5] -0.004 | [6] 0.027 | [7] -0.002 | [8] -0.002 | IRAK-1-4 Inhibitor I 0.015

ALDH18A1 (UniProt P54886)
UniProt P54886, sequence (P54886 whole entry, looked up): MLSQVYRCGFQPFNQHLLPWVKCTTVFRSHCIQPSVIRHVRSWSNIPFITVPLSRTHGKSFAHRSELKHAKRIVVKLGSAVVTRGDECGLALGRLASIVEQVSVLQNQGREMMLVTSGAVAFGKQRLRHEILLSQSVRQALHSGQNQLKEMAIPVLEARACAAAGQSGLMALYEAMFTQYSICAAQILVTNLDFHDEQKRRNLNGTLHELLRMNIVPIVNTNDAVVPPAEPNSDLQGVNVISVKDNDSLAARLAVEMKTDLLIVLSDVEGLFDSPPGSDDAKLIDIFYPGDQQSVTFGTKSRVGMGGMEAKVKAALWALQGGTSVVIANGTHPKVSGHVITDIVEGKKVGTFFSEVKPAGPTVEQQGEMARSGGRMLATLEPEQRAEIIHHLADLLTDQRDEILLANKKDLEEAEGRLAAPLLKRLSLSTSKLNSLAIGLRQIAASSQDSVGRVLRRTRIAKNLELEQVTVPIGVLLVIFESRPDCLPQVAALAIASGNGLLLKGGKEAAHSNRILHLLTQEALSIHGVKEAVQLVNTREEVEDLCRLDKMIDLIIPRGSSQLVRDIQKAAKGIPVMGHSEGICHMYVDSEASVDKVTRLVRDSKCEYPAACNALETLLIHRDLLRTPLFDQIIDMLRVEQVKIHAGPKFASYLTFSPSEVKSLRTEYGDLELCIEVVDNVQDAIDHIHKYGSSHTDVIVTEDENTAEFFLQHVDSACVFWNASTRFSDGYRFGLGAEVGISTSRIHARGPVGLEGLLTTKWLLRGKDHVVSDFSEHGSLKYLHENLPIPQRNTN
inactive: erlotinib 0.029 | [1] -0.039 | [2] -0.017 | [3] 0.02 | [4] -0.015 | [5] -0.016 | [6] -0.025 | [7] -0.022 | [8] 0.001 | IRAK-1-4 Inhibitor I -0.006

ABHD17B (UniProt Q5VST6)
inactive: erlotinib -0.08 | [1] -0.047 | [2] -0.011 | [3] 0.044 | [4] -0.043 | [5] 0 | [6] 0.021 | [7] 0.064 | [8] -0.111 | IRAK-1-4 Inhibitor I 0.014

ASNS (UniProt P08243)
inactive: erlotinib 0.024 | [1] 0.067 | [2] -0.019 | [3] -0.007 | [4] 0.017 | [5] -0.023 | [6] -0.018 | [7] 0.016 | [8] 0.038 | IRAK-1-4 Inhibitor I 0.011

AP4B1 (UniProt Q9Y6B7)
UniProt Q9Y6B7, sequence (Q9Y6B7 whole entry, looked up): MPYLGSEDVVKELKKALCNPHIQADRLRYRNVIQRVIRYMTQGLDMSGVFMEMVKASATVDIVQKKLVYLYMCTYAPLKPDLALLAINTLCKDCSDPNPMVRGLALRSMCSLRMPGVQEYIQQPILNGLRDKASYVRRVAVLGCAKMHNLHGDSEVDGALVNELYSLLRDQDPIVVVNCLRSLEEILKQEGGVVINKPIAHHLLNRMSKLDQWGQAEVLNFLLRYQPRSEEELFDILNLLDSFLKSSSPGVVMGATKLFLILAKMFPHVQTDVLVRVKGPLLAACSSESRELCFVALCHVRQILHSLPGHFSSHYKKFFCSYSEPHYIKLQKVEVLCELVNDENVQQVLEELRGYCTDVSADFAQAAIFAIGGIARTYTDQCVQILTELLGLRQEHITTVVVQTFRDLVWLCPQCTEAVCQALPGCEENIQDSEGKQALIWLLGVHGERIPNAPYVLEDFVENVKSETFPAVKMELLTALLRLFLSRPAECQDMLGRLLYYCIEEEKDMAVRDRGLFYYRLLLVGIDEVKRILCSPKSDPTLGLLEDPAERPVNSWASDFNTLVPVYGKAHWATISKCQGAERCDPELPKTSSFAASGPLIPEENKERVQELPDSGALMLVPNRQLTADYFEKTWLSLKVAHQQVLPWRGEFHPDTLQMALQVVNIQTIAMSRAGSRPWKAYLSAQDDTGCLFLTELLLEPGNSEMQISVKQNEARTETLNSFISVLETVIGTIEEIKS
inactive: erlotinib 0.021 | [1] -0.038 | [2] 0.016 | [3] 0.096 | [4] 0.038 | [5] 0.019 | [6] -0.022 | [7] -0.018 | [8] 0.188 | IRAK-1-4 Inhibitor I 0.013

AHCYL1 (UniProt O43865)
UniProt O43865, sequence (O43865 whole entry, looked up): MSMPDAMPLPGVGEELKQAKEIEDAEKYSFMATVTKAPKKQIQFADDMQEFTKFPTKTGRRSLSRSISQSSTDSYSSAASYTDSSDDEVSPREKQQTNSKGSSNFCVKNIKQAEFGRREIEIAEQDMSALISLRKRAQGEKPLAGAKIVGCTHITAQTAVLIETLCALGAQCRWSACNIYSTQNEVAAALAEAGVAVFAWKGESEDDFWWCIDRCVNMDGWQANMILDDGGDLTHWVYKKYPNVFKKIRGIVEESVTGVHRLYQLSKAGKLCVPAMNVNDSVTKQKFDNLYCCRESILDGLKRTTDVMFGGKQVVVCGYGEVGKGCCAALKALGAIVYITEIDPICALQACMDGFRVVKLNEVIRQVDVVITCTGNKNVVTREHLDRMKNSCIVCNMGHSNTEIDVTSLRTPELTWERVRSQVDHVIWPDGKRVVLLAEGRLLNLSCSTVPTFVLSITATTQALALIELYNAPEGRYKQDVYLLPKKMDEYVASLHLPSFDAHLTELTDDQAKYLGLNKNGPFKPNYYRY
inactive: erlotinib -0.015 | [1] 0.018 | [2] -0.034 | [3] -0.009 | [4] -0.006 | [5] 0.008 | [6] -0.073 | [7] -0.024 | [8] 0.009 | IRAK-1-4 Inhibitor I 0.007

ANP32A (UniProt P39687)
inactive: erlotinib -0.147 | [1] 0.075 | [2] -0.199 | [3] -0.012 | [4] 0.012 | [5] 0.006 | [6] 0.018 | [7] 0.026 | [8] -0.008 | IRAK-1-4 Inhibitor I 0.013

ACTG1 (UniProt I3L4N8)
inactive: erlotinib 0.118 | [1] 0.163 | [2] -0.016 | [3] 0.029 | [4] -0.2 | [5] 0.054 | [6] -0.207 | [7] -0.142 | [8] -0.143 | IRAK-1-4 Inhibitor I -0.013

ABCD3 (UniProt P28288)
UniProt P28288, sequence (P28288 whole entry, looked up): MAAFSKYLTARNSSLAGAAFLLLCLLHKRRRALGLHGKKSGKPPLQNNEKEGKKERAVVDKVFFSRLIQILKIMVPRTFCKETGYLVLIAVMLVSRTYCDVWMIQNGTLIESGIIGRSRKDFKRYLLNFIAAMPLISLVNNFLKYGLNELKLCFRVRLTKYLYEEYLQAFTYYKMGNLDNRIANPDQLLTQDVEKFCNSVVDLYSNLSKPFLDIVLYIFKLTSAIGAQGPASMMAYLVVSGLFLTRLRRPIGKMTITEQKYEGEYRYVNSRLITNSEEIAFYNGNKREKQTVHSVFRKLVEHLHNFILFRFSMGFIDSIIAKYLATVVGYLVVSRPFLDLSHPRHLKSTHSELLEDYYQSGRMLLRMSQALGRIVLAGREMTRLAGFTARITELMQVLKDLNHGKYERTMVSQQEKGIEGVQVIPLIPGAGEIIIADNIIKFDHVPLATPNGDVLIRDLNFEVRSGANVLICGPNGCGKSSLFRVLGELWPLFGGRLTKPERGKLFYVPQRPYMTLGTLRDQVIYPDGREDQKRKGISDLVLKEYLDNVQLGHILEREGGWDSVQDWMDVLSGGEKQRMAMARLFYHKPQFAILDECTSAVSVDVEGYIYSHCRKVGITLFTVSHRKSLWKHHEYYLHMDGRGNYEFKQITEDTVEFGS
active: [1] 0.556
inactive: erlotinib -0.1 | [2] 0.217 | [3] -0.051 | [4] -0.055 | [5] -0.075 | [6] -0.031 | [7] -0.084 | [8] 0.044 | IRAK-1-4 Inhibitor I -0.003

ALDH5A1 isoform 2 (UniProt P51649)
inactive: erlotinib -0.005 | [1] 0.045 | [2] 0.024 | [3] -0.009 | [4] 0.006 | [5] 0.013 | [6] -0.026 | [7] -0.013 | [8] -0.002 | IRAK-1-4 Inhibitor I -0.012

AGPAT1 (UniProt Q99943)
inactive: erlotinib 0.012 | [1] 0.027 | [2] -0.145 | [3] 0.05 | [4] 0.028 | [5] -0.023 | [6] -0.01 | [7] -0.019 | [8] 0.01 | IRAK-1-4 Inhibitor I 0.036

ASB6 (UniProt Q9NWX5)
UniProt Q9NWX5, sequence (Q9NWX5 whole entry, looked up): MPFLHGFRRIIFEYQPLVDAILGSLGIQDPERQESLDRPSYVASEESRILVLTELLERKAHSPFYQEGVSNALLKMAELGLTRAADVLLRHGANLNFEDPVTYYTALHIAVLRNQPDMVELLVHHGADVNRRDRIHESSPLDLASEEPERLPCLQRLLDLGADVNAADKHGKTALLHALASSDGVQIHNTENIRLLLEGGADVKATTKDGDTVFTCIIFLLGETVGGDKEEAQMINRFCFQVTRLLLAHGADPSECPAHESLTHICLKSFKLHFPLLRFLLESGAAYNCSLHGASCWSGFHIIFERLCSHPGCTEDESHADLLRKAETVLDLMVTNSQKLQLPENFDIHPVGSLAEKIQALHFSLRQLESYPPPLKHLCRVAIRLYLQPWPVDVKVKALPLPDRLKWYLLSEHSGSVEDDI
inactive: erlotinib 0.038 | [1] -0.311 | [2] 0.04 | [3] -0.094 | [4] -0.005 | [5] 0.06 | [6] 0.092 | [7] -0.053 | [8] 0.327 | IRAK-1-4 Inhibitor I 0.002

AKAP8 (UniProt O43823)
UniProt O43823, sequence (O43823 whole entry, looked up): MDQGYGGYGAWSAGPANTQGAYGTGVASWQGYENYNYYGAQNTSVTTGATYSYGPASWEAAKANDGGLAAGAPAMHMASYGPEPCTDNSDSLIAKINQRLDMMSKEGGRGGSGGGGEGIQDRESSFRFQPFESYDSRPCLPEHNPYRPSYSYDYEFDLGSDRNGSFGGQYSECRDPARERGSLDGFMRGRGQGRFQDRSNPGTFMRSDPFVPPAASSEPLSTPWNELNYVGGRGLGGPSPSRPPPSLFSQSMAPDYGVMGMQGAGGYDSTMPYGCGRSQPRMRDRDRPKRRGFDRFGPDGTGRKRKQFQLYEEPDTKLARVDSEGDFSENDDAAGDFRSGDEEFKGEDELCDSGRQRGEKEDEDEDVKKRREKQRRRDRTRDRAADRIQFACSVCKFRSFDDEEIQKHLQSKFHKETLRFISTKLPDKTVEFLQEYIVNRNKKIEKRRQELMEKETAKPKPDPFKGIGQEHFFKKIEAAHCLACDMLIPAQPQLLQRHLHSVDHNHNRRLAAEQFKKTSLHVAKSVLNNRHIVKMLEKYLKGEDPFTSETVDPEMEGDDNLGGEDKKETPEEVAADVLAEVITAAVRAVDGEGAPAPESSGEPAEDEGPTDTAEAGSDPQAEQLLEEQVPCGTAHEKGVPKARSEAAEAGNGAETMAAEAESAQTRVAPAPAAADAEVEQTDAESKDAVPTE
inactive: erlotinib -0.015 | [1] 0.002 | [2] 0.038 | [3] -0.005 | [4] -0.04 | [5] 0.045 | [6] -0.047 | [7] 0.044 | [8] 0 | IRAK-1-4 Inhibitor I 0.089

AIMP2 (UniProt Q13155)
inactive: erlotinib 0.021 | [1] 0.062 | [2] -0.01 | [3] 0.006 | [4] 0.002 | [5] -0.016 | [6] -0.001 | [7] 0.014 | [8] -0.036 | IRAK-1-4 Inhibitor I 0.008

ALG3 (UniProt Q92685)
inactive: erlotinib 0.19 | [1] -0.117 | [2] -0.12 | [3] -0.037 | [4] 0.056 | [5] -0.016 | [6] -0.182 | [7] -0.103 | [8] -0.037 | IRAK-1-4 Inhibitor I 0.019

ANXA2 isoform 2 (UniProt P07355)
UniProt P07355, sequence (P07355 whole entry, looked up): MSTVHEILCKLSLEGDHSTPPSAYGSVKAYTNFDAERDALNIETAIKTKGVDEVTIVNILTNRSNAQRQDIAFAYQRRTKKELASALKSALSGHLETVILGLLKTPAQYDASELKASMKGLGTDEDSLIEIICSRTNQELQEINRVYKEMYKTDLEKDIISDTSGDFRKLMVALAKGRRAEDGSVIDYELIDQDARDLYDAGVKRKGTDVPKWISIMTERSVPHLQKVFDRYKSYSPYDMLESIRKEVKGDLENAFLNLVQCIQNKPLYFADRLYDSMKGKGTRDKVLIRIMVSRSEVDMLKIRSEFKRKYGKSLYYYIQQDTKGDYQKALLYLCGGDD
inactive: erlotinib -0.009 | [1] 0.041 | [2] 0.023 | [3] -0.003 | [4] 0.003 | [5] 0.004 | [6] 0.025 | [7] -0.006 | [8] -0.001 | IRAK-1-4 Inhibitor I -0.01

APOBEC3C (UniProt Q9NRW3)
UniProt Q9NRW3, sequence (Q9NRW3 whole entry, looked up): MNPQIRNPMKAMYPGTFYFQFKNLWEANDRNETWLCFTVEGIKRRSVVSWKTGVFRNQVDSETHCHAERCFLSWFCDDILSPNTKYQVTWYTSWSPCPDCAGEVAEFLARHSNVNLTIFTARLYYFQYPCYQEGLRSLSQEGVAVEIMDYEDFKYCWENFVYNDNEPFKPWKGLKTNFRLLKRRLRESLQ
inactive: erlotinib 0.054 | [1] 0.058 | [2] -0.029 | [3] 0.066 | [4] 0.056 | [5] -0.017 | [6] 0.015 | [7] 0.031 | [8] -0.003 | IRAK-1-4 Inhibitor I 0.038

ARMCX3 (UniProt Q9UH62)
inactive: erlotinib 0.023 | [1] -0.02 | [2] -0.005 | [3] 0.009 | [4] 0.033 | [5] -0.005 | [6] -0.043 | [7] -0.016 | [8] 0.064 | IRAK-1-4 Inhibitor I 0.03

ANAPC7 (UniProt Q9UJX3)
inactive: erlotinib -0.001 | [1] 0.006 | [2] 0.002 | [3] 0.024 | [4] -0.016 | [5] 0.003 | [6] 0.027 | [7] 0 | [8] -0.017 | IRAK-1-4 Inhibitor I 0.005

ACACB (UniProt O00763)
inactive: erlotinib 0.042 | [1] 0.097 | [2] -0.025 | [3] 0.018 | [4] -0.02 | [5] -0.01 | [6] -0.008 | [7] -0.005 | [8] 0.015 | IRAK-1-4 Inhibitor I 0.025

ACIN1 (UniProt E7EQT4)
inactive: erlotinib 0.001 | [1] -0.16 | [2] 0 | [3] 0.05 | [4] -0.027 | [5] -0.057 | [6] -0.009 | [7] 0.008 | [8] -0.027 | IRAK-1-4 Inhibitor I 0.012

ABHD16A (UniProt O95870)
UniProt O95870, sequence (O95870 whole entry, looked up): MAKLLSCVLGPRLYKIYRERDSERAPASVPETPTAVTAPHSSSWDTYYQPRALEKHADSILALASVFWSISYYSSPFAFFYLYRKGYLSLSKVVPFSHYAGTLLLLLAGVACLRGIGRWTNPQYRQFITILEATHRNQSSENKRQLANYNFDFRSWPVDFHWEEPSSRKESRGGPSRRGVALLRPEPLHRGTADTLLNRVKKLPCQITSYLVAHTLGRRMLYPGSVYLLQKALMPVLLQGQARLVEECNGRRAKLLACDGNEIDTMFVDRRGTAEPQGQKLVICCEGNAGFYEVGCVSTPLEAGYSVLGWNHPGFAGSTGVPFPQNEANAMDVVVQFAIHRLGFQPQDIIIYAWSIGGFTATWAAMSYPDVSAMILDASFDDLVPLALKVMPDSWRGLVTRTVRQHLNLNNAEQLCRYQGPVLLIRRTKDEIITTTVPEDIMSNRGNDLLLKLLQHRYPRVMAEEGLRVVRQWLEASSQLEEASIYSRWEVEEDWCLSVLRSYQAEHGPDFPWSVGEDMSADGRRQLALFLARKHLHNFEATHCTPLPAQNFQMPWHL
inactive: erlotinib -0.009 | [1] -0.047 | [2] 0.03 | [3] 0.046 | [4] -0.042 | [5] 0.015 | [6] -0.016 | [7] 0.014 | [8] 0.064 | IRAK-1-4 Inhibitor I -0.006

AGL (UniProt P35573)
inactive: erlotinib 0.007 | [1] 0.002 | [2] 0.003 | [3] -0.021 | [4] -0.01 | [5] 0.008 | [6] -0.035 | [7] -0.017 | [8] -0.006 | IRAK-1-4 Inhibitor I 0.001
